Out of some 5,500 compounds screened, about 2,000 (36%) were called active. About 18% were inconclusive and are not listed. No stated cut-off is given here; in the data, active means normalized growth mostly below about 0.91 (no sharp cut-off); inconclusive means no clear call, values can overlap the other calls; inactive means mostly above about 0.92. This is one part of the list.
Assay: chemical genetic growth profiling, strain panel (AID 1159580);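 further: tested at 20 µM; growth read once vehicle control cultures reached saturation at 30 °C; 1 = growth at the plate median or of vehicle wells; lower values mean less growth of the strain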
Conditions: growth OD

Measured: normalized growth

NCCCN
inactive: S. cerevisiae deletion strains, locus YJR066W, strain TOR1, active compounds read low 0.933 | S. cerevisiae deletion strains, locus YKL009W, strain mrt4, active compounds read low 1.02 | S. cerevisiae deletion strains, locus YKL068W, active compounds read low 0.985 | S. cerevisiae deletion strains, locus YKL085W, strain MDH1 (second series), active compounds read low 0.984 | S. cerevisiae deletion strains, locus YKL085W, strain MDH1, active compounds read low 0.984 | S. cerevisiae deletion strains, locus YKL160W, strain elf1, active compounds read low 1.02 | S. cerevisiae deletion strains, locus YKL190W, strain CNB1, active compounds read low 0.999 | S. cerevisiae deletion strains, locus YKR001C, strain vps1, active compounds read low 1.01 | S. cerevisiae deletion strains, locus YKR026C, strain gcn3, active compounds read low 0.986 | S. cerevisiae deletion strains, locus YKR091W, strain srl3, active compounds read low 0.998 | S. cerevisiae deletion strains, locus YLL001W, strain dnm1, active compounds read low 1 | S. cerevisiae deletion strains, locus YLL026W, active compounds read low 0.988 | S. cerevisiae deletion strains, locus YLL041C, strain sdh2, active compounds read low 0.987 | S. cerevisiae deletion strains, locus YLR027C, strain aat2, active compounds read low 1 | S. cerevisiae deletion strains, locus YLR039C, strain RIC1, active compounds read low 1.09 | S. cerevisiae deletion strains, locus YLR058C, strain SHM2, active compounds read low 1 | S. cerevisiae deletion strains, locus YLR102C, strain apc9, active compounds read low 0.988 | S. cerevisiae deletion strains, locus YLR113W, strain HOG1, active compounds read low 1.05 | S. cerevisiae deletion strains, locus YLR221C, strain rsa3, active compounds read low 0.959 | S. cerevisiae deletion strains, locus YLR258W, strain gsy2, active compounds read low 0.992 | S. cerevisiae deletion strains, locus YLR262C, strain YPT6 (second series), active compounds read low 1.02 | S. cerevisiae deletion strains, locus YLR262C, strain YPT6, active compounds read low 1.14 | S. cerevisiae deletion strains, locus YLR268W, strain sec22, active compounds read low 0.979 | S. cerevisiae deletion strains, locus YLR320W, strain mms22, active compounds read low 0.983 | S. cerevisiae deletion strains, locus YLR330W, strain CHS5, active compounds read low 0.993 | S. cerevisiae deletion strains, locus YLR342W, strain FKS1 (second series), active compounds read low 1.02 | S. cerevisiae deletion strains, locus YLR342W, strain FKS1, active compounds read low 0.994 | S. cerevisiae deletion strains, locus YLR357W, strain rsc2, active compounds read low 0.978 | S. cerevisiae deletion strains, locus YLR370C, strain arc18, active compounds read low 0.967 | S. cerevisiae deletion strains, locus YLR371W, strain rom2, active compounds read low 0.961 | S. cerevisiae deletion strains, locus YLR384C, strain iki3, active compounds read low 0.993 | S. cerevisiae deletion strains, locus YLR418C, strain cdc73, active compounds read low 1.03 | S. cerevisiae deletion strains, locus YML016C, strain PPZ1, active compounds read low 0.994 | S. cerevisiae deletion strains, locus YML032C, strain rad52, active compounds read low 1.02 | S. cerevisiae deletion strains, locus YML120C, strain ndi1, active compounds read low 0.992 | S. cerevisiae deletion strains, locus YML124C, strain tub3, active compounds read low 0.99 | S. cerevisiae deletion strains, locus YMR058W, strain fet3, active compounds read low 0.994 | S. cerevisiae deletion strains, locus YMR078C, strain ctf18, active compounds read low 0.972 | S. cerevisiae deletion strains, locus YMR125W, strain sto1, active compounds read low 0.97 | S. cerevisiae deletion strains, locus YMR129W, active compounds read low 0.991 | S. cerevisiae deletion strains, locus YMR205C, strain PFK2, active compounds read low 1.02 | S. cerevisiae deletion strains, locus YMR223W, strain ubp8, active compounds read low 1.01 | S. cerevisiae deletion strains, locus YMR231W, strain pep5, active compounds read low 0.946 | S. cerevisiae deletion strains, locus YMR307W, strain GAS1, active compounds read low 1.1 | S. cerevisiae deletion strains, locus YNL067W, strain RPL9B, active compounds read low 1.01 | S. cerevisiae deletion strains, locus YNL071W, strain lat1, active compounds read low 0.985 | S. cerevisiae deletion strains, locus YNL183C, strain NPR1, active compounds read low 0.969 | S. cerevisiae deletion strains, locus YNL209W, strain ssb2, active compounds read low 0.993 | S. cerevisiae deletion strains, locus YNL233W, strain BNI4, active compounds read low 1.01 | S. cerevisiae deletion strains, locus YNL248C, strain rpa49, active compounds read low 0.993 | S. cerevisiae deletion strains, locus YNL250W, strain rad50, active compounds read low 0.979 | S. cerevisiae deletion strains, locus YNL271C, strain bni1, active compounds read low 0.99 | S. cerevisiae deletion strains, locus YNL298W, strain CLA4, active compounds read low 1.01 | S. cerevisiae deletion strains, locus YNL307C, strain MCK1, active compounds read low 0.985 | S. cerevisiae deletion strains, locus YNL322C, strain KRE1 (second series), active compounds read low 0.962 | S. cerevisiae deletion strains, locus YNL322C, strain KRE1, active compounds read low 0.996 | S. cerevisiae deletion strains, locus YNR049C, strain mso1, active compounds read low 0.988 | S. cerevisiae deletion strains, locus YNR052C, strain pop2, active compounds read low 0.992 | S. cerevisiae deletion strains, locus YOL006C, strain TOP1, active compounds read low 1.08 | S. cerevisiae deletion strains, locus YOL012C, strain htz1 0.761 | S. cerevisiae deletion strains, locus YOL147C, strain pex11, active compounds read low 0.997 | S. cerevisiae deletion strains, locus YOR001W, strain rrp6, active compounds read low 0.951 | S. cerevisiae deletion strains, locus YOR061W, strain CKA2, active compounds read low 0.997 | S. cerevisiae deletion strains, locus YOR069W, strain VPS5, active compounds read low 0.993 | S. cerevisiae deletion strains, locus YOR070C, strain gyp1, active compounds read low 0.999 | S. cerevisiae deletion strains, locus YOR080W, strain dia2, active compounds read low 0.97 | S. cerevisiae deletion strains, locus YOR083W, strain WHI5, active compounds read low 1.02 | S. cerevisiae deletion strains, locus YOR106W, strain vam3, active compounds read low 0.995 | S. cerevisiae deletion strains, locus YOR136W, strain idh2, active compounds read low 0.974 | S. cerevisiae deletion strains, locus YOR144C, strain elg1, active compounds read low 0.993 | S. cerevisiae deletion strains, locus YOR184W, strain ser1, active compounds read low 1.01 | S. cerevisiae deletion strains, locus YOR231W, strain MKK1, active compounds read low 0.987 | S. cerevisiae deletion strains, locus YOR265W, strain rbl2, active compounds read low 0.99 | S. cerevisiae deletion strains, locus YOR270C, strain vph1, active compounds read low 0.974 | S. cerevisiae deletion strains, locus YOR290C, strain snf2, active compounds read low 0.991 | S. cerevisiae deletion strains, locus YOR316C, strain cot1, active compounds read low 0.987 | S. cerevisiae deletion strains, locus YPL051W, strain arl3, active compounds read low 0.984 | S. cerevisiae deletion strains, locus YPL078C, strain atp4, active compounds read low 1 | S. cerevisiae deletion strains, locus YPL106C, strain sse1, active compounds read low 0.996 | S. cerevisiae deletion strains, locus YPL240C, strain hsp82, active compounds read low 0.986 | S. cerevisiae deletion strains, locus YPL241C, strain CIN2, active compounds read low 1 | S. cerevisiae deletion strains, locus YPL256C, strain CLN2, active compounds read low 0.988 | S. cerevisiae deletion strains, locus YPR119W, strain clb2, active compounds read low 0.986 | S. cerevisiae deletion strains, locus YPR141C, strain kar3, active compounds read low 0.985 | S. cerevisiae deletion strains, locus YPR163C, strain tif3, active compounds read low 0.986 | S. cerevisiae deletion strains, locus YPR167C, strain met16, active compounds read low 0.999 | S. cerevisiae deletion strains, strain wtn01, active compounds read low 0.96 | S. cerevisiae strains, strain wild type, active compounds read low 1

Reference: PubChem BioAssay AID1159580 (chemical genetic matrix, 2015)
